# FLuc counter = counter-screen for miR-21 project: firefly luciferase inhibitors or activators; P08659; purified FLuc, Km substrates, luminescence inhibition; Potency, µM (series often up to 57.5 µM), most hits filed as inhibitors; hit rate 6.9% among 360,000; AID 588342; further: nearly all actives have a fitted effect of over 55% in size
# Target sequence (P08659 whole entry, looked up): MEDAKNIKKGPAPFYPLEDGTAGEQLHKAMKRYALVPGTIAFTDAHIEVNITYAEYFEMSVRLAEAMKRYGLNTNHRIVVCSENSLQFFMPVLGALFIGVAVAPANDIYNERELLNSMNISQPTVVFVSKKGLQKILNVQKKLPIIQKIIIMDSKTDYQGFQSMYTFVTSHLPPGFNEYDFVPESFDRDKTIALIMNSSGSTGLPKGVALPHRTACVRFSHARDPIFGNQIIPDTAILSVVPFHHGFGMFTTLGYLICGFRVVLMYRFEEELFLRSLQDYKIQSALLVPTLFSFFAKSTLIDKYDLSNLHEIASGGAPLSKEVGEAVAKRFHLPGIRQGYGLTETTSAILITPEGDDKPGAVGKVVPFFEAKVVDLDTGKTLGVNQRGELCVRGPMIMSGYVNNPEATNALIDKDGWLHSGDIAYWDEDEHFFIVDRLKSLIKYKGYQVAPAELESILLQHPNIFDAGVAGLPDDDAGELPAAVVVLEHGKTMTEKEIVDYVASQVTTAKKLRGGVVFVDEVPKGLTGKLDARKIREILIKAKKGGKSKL
#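 Purified P. pyralis luciferase, 10 nM final, with Km-level 10 uM D-luciferin and 10 uM ATP in 50 mM Tris acetate pH 7.5, 10 mM Mg acetate, 0.01% Tween-20, 0.05% BSA; 6-point qHTS titration about 60 µM downward; luminescence read.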
# SMN2 splice up = SMN2 splice variant enhancement; AID 1458; hit rate 2.8% among 210,000; Potency, µM (titrated, usually from 46.1 µM), actives largely listed as activators; HEK293 SMN2-luciferase splicing reporter, luminescence, 30-36 h; further: nearly all actives have a fitted effect of over 55% in size
#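 qHTS luciferase splicing reporter: luminescence rises when SMN2 exon 7 is included in transfected HEK293 cells. Compound exposure lasted 30-36 h at 37C, with 4.5 mM final sodium butyrate as control, followed by a ONE-Glo read.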
# NPC1 promoter act = activates the NPC1 promoter | Huh7 NPC1 promoter luciferase reporter, 24 h | Potency, µM (highest dose often 9.22 µM), hits mostly activators | hit rate 2.4% among 320,000; further: nearly all actives have a fitted effect of over 60% in size
#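 Huh7 reporter cells (NPC1 promoter driving luciferase) are dosed with compound for 24 h at 37 °C, 5% CO2; luciferase detection reagent is then added and luminescence measured after 10 min at ambient temperature.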
# Rab9 prom act = activators of Rab9 promoter | hit rate 2.8% among 320,000 | Huh7 Rab9 promoter-luciferase reporter, luminescence, 24 h | Potency, µM (titrated, usually from 9.22 µM), actives largely listed as activators; further: nearly all actives have a fitted effect of over 60% in size
#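 Steps: seed 1500 Huh7 Rab9-luc cells per well, rest 2 h at 37 °C; add compound in DMSO; incubate 24 h; add luciferase reagent, 10 min ambient; read luminescence.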
# ELG1 genotox = inducers of genotoxicity in HEK293T ELG1-luciferase cells; HEK293T ELG1-luciferase reporter, luminescence, 16 h; Potency, µM (titrated, usually from 46 µM), most hits filed as activators; hit rate 1.3% among 330,000; AID 504466; further: nearly all actives have a fitted effect of over 60% in size
#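 HEK293T cells expressing luciferase-tagged ELG1 were treated with compound or DMSO for 16 hr at 37°C. Luciferase activity was then read after 30 min with ONE-Glo at room temperature; rising signal flags genetic stress.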
# uPA generation = cell surface uPA generation inhibition. cell surface uPA generation assay, qHTS. Potency, µM (doses to about 38.3 µM), usual class: inhibitors. hit rate 0.31% among 330,000. AID 540303; active means well fitted inhibition curve with a large enough effect; inconclusive means small, poorly fitted or top-dose-only effect; inactive means no such curve, though single readings can be large or run the other way; tested in mouse RAW 264.7 cells; further: nearly all actives have a fitted effect of over 55% in size
# Hits are given with their value; n = inactive; u = inconclusive; x = no result given; [ ] = dose if it differs, or a comment. In the library only some 7.3% were active in any assay of this set; here they are far more common. Unless noted, the call rests on the fitted dose curve; in most records, active means well fitted curve in the direction sought with a large enough effect; inconclusive means small, poorly fitted or top-dose-only effect, or another doubt; inactive means no such curve, though single readings can be large; an effect the other way counts as inactive or inconclusive.
SMILES,FLuc counter,SMN2 splice up,NPC1 promoter act,Rab9 prom act,ELG1 genotox,uPA generation
O=C(COc1ccc2ccc(=O)oc2c1)Nc1ccc2c(c1)OCCO2,9.53µM,n,n,n,n,n
COCCNC(=O)CN(C(=O)c1ccc(N2CCCC2)nc1)c1ccc(Cl)cc1,n,x,n,n,n,n
Nc1nc2c(nc(Sc3ccc(Cl)cc3)n2C2OC(CO)C(O)C2O)c(=O)[nH]1 (centres undefined),x,n,x,x,x,x
COc1ccc(NC(=S)NC(=O)c2ccccc2)cn1,13.5µM,x,u,1.78µM,u,n
CCOC(=O)Cc1csc(N/N=C\c2ccccc2OC)n1,11µM,x,n,n,n,n
Cc1cccc(N2CCN(C(=O)c3cnn(-c4ccccc4Cl)c3C3CCN(C(=O)OC(C)(C)C)CC3)CC2C)c1 (centres undefined),n,x,x,x,x,x
Nc1nc(SCC(=O)Nc2cccc(S(=O)(=O)N3CCCCCC3)c2)n[nH]1,17µM,n,n,n,n,n
CC(=O)N1CCN(c2ccc(NC(=O)c3ccco3)cc2)CC1,16.9µM,x,u,u,u,n
O=C(CSc1ncc2c(n1)-c1ccccc1N(Cc1ccc(Cl)cc1)S2(=O)=O)c1ccccc1,n,x,x,x,x,x
Cc1ccc(C(=O)O/N=C(\N)c2ccc(Br)cc2)cc1,2.4µM,n,n,n,13µM,n
O=C(c1cc2c(ccc3ccccc32)o1)N1CCCCC1,2.13µM,x,1.26µM,0.891µM,u,n
N#Cc1ccc(OCc2noc(-c3ccsc3)n2)cc1,n,x,n,n,n,n
C[C@@H](CCc1ccc(O)cc1)NCCc1ccc(O)c(O)c1,x,n,x,x,x,x
COc1ccc(-c2ccc(NS(=O)(=O)c3cccc([N+](=O)[O-])c3)cc2)nn1,n,x,n,n,n,n
Cc1nc2c(ccc3nc(NC(=O)c4ccc(S(=O)(=O)N(C)C)cc4)sc32)s1,2.69µM,n,n,n,n,n
COc1ccccc1/C=N/OC(=O)c1ccc(F)cc1,3.4µM,x,n,n,n,n
Clc1ccc(COn2c(-c3ccc(Cl)cc3)nc3ccccc32)cc1,u,n,n,n,n,x
O=[N+]([O-])c1ccc(NC(=S)N/C(=N/CS(=O)(=O)c2ccccc2)c2ccccc2)cc1,u,n,n,n,u,n
O=C1CCC=C1C(O)CCc1ccccc1 (centres undefined),x,n,x,x,x,x
Cc1cccc(/C=C/C(=O)c2ccc(NC3=NCCCS3)cc2)c1,13µM,n,n,n,u,u
COC(=O)N/N=C\C=C\c1ccc2c(c1)OCO2,15µM,n,4µM,3.5µM,n,n
Cc1noc(NS(=O)(=O)c2ccc(N/C=C\C(=O)c3ccc(Br)cc3)cc2)c1C,27µM,x,n,n,n,n
O=C(c1cccs1)N1CCN(C(=O)c2cn(-c3ccccc3)nc2-c2ccccc2)CC1,x,x,x,x,n,n
O=C(Nc1nc(-c2ccccn2)cs1)c1cc(S(=O)(=O)N2CCOCC2)ccc1F,u,x,n,n,n,10µM
CCc1ccccc1NS(=O)(=O)c1ccc2c(c1)CC(=O)N2,n,n,x,x,x,x
SMILES,FLuc counter,SMN2 splice up,NPC1 promoter act,Rab9 prom act,ELG1 genotox,uPA generation
O=c1c2oc3ccccc3c2ncn1Cc1ccc(Br)cc1,n,x,x,x,x,x
COc1cccc(C(=O)NOCc2ccccc2)c1OC,27µM,x,u,u,u,u
Cn1cnnc1SCC(=O)Nc1ccc2nc(SCc3cccc4ccccc34)sc2c1,n,n,n,n,n,n
Clc1ccc(-c2cnc3ccccc3n2)cc1,4.78µM,12.6µM,3.16µM,3.98µM,u,n
COC(=O)c1ccc(-c2nc3ccccc3o2)cc1,1.9µM,u,3.55µM,0.631µM,u,x
Cc1ccc(S(=O)(=O)n2nc(-c3ccc(Cl)cc3)nc2NCc2ccco2)cc1,n,u,n,n,u,n
CCOCCCNC(=O)C(c1ccccc1)N1Cc2ccccc2C1=O (centres undefined),n,x,x,x,x,x
CCCn1c(=O)c2sccc2n2c(CCCC(=O)Nc3ccc(Oc4ccccc4)cc3)nnc12,n,x,x,x,x,x
